{"source": "PubChem BioAssay (Tox21)", "note": "Results filed as inconclusive are left out. A number with no mark means an inactive call. The call rests on the fitted dose curve; in most records, active means well fitted activation curve with a large enough effect in the repeat runs; inconclusive means weak or mixed curves; inactive means flat fitted curve, though single readings scatter. On the % scale 0 is the no-effect control and ±100 the full control effect."}
{"assay": "Caspase-3/7 induction in HepG2 cells by small molecules, qHTS assay (AID 1346978); further: nearly all actives have a fitted effect of over 15% in size", "conditions": "HepG2 caspase-3/7 activation, Caspase-Glo luminescence, 17 h; series mostly up to 92.4 µM; caspase activation: at the top concentration", "excerpt": "National Center for Advancing Translational Sciences [NCATS] NIH Chemical Genomics Center [NCGC] U.S. Environmental Protection Agency [EPA] National Institutes of Environmental Health Sciences [NIEHS] National Toxicology Program [NTP] Assay overview: Apoptosis is a process of programmed cell death and plays a central role in the development of multicellular organisms. It is a highly regulated process and induces cell death by activating caspases, which are the members of cysteine aspartic acid-specific protease (caspase) family. Caspases involved in apoptosis are classified by their mechanism of action as initiator caspases (caspase-2, -8, -9 and -10) and executioner caspases (caspase-3, -6, and -7). Inhibition of apoptosis results in number of cancers, autoimmune diseases, inflammatory diseases and viral infection. To identify small molecule compounds that induce apoptosis, a homogeneous, luminescent Caspase-Glo 3/7 assay was used. Wild type HepG2 cells were used to screen Tox21 libraries for identifying caspase-3/7 activity inducers.\nAssay Protocol Summary: HepG2 cells were dispensed at 2,000 per well in 5uL of culture medium into white solid bottom 1536-well plates (Corning Life Sciences, Corning, NY) using a Multidrop Combi (Thermo Scientific, Waltham, MA) dispenser. The assay plates were incubated at 37 C and 5% CO2 for 5hr, and then 23nL of compounds dissolved in DMSO and positive control were transferred using a Pintool station (Wako, San Diego, CA). The assay plates were incubated at 37C and 5% CO2 for 17hr. For caspase-3/7 activity read, 4uL of Caspase-Glo 3/7 reagent (Promega Corporation, Madison, WI) was added to each well of the assay plates using Flying Reagent Dispenser (FRD, Aurora Discovery, San Diego, CA) and incubated the assay plates at room temperature for 30min. The luminescence signal was quantified using a ViewLux plate reader (Perkin Elmer, Shelton, CT)."}
{"smiles": "CCCCCCCCCCCCCCCC(=O)OC", "caspase activation": "1.29% [at 19 µM]"}
{"smiles": "c1cc2ccc3ccc4ccc5cccc6c(c1)c2c3c4c56", "caspase activation": "1.34% [at 3.27 µM]"}
{"smiles": "Cc1ccc(N)nc1", "caspase activation": "0.71%"}
{"smiles": "O=C1CC2(CCCC2)CC(=O)N1CCNCC1COc2ccccc2O1", "note": "(stereo not given)", "caspase activation": "0.113% [at 42.5 µM]"}
{"smiles": "C=CCOC(=O)CCCCCCCC", "caspase activation": "0.441%"}
{"smiles": "CCOC(=O)CC(C(C)=O)C(C)=O", "caspase activation": "1.62%"}
{"smiles": "CN(C)CCC[C@@]1(c2ccc(F)cc2)OCc2cc(C#N)ccc21", "caspase activation": "-0.61% [at 42.5 µM]"}
{"smiles": "CC(C)c1cc(C(C)C)cc(C(C)C)c1", "caspase activation": "-0.337%"}
{"smiles": "COCc1nnc(-c2ccc[n+]([O-])c2)n1-c1c(Cl)c(Cl)cc2[nH]c(=O)c(=O)[nH]c12", "caspase activation": "1.33%"}
{"smiles": "Clc1cc(Cl)c(Cl)c(Cl)c1Cl", "caspase activation": "-1.8%"}
{"smiles": "CCCCc1ccc(Cl)cc1", "caspase activation": "-1.2%"}
{"smiles": "COC(=O)c1ccc(C(=O)O)cc1", "caspase activation": "-2.97%"}
{"smiles": "CCO[Si](CC(C)C)(OCC)OCC", "caspase activation": "-0.425%"}
{"smiles": "NNC(=O)OCc1ccccc1", "caspase activation": "-0.251%"}
{"smiles": "CC(CN1CC(=O)NC(=O)C1)N1CC(=O)NC(=O)C1", "note": "(stereo not given)", "caspase activation": "3.3%"}
{"smiles": "COC(=O)c1c(C)cc(O)c(C)c1O", "caspase activation": "1.56%"}
{"smiles": "COC(=O)c1ccccc1Cl", "caspase activation": "0.261%"}
{"smiles": "COCCCOc1cc(C[C@@H](C[C@H](N)[C@@H](O)C[C@H](C(=O)NCC(C)(C)C(N)=O)C(C)C)C(C)C)ccc1OC", "caspase activation": "0.151% [at 42.5 µM]"}
{"smiles": "CCCCOCCCC", "caspase activation": "-0.594%"}
{"smiles": "CCN(CC)CC", "caspase activation": "-3.07%"}
{"smiles": "CC(=O)c1c(C)cc(C(C)(C)C)cc1C", "caspase activation": "-0.763%"}
{"smiles": "CN(C)CCc1c[nH]c2ccc(CS(=O)(=O)N3CCCC3)cc12", "caspase activation": "0.292% [at 42.5 µM]"}
{"smiles": "O=c1[nH]c(=O)c2cn[nH]c2[nH]1", "caspase activation": "0.0857%"}
{"smiles": "CCN1CCN(C(=O)N[C@@H](C(=O)N[C@@H]2C(=O)N3[C@@H]2SC(C)(C)[C@H]3C(=O)O)c2ccccc2)C(=O)C1=O", "caspase activation": "0.885% [at 42.5 µM]"}
{"smiles": "Cc1ccc2cccnc2c1", "caspase activation": "-0.242%"}
{"smiles": "COC(C)(C)CC(C)=O", "caspase activation": "0.0017%"}
{"smiles": "CC(C)(C)OC=O", "caspase activation": "0.652%"}
{"smiles": "CCOC(=O)[C@H](CCc1ccccc1)N[C@H]1CS[C@H](c2cccs2)CN(CC(=O)O)C1=O", "caspase activation": "0.097% [at 42.5 µM]"}
{"smiles": "Cc1cc(C)c(C)c(C)c1", "caspase activation": "0.245%"}
{"smiles": "C=CCN(CC=C)CC=C", "caspase activation": "0.0522%"}
{"smiles": "CC(=O)OC1CCC(C(C)(C)C)CC1", "note": "(stereo not given)", "caspase activation": "0.0814%"}
{"smiles": "CC(C)OC(=O)C(C(=O)OC(C)C)=C1SC=CS1", "caspase activation": "2.48% [at 42.5 µM]"}
{"smiles": "N#CC1(N)CCCCC1", "caspase activation": "-1.16%"}
{"smiles": "C[C@]12C=CC(=O)C=C1[C@@H](F)C[C@@H]1[C@@H]2[C@@H](O)C[C@@]2(C)[C@H]1CC[C@]2(O)C(=O)CO", "caspase activation": "-1.74% [at 42.5 µM]"}
{"smiles": "C[n+]1ccccc1/C=N/O", "caspase activation": "0.0561% [at 42.5 µM]"}
{"smiles": "CCC(=O)OCCOc1ccccc1", "caspase activation": "0.335%"}
{"smiles": "CCc1ccc(CC)cc1", "caspase activation": "-1.03%"}
{"smiles": "Cc1cc2c(cc1CC(=O)c1sccc1S(=O)(=O)Nc1onc(C)c1Cl)OCO2", "caspase activation": "0.426% [at 42.5 µM]"}
{"smiles": "Cc1ccccc1OCC(=O)O", "caspase activation": "-0.083%"}
{"smiles": "CC(C)(Sc1cc(C(C)(C)C)c(O)c(C(C)(C)C)c1)Sc1cc(C(C)(C)C)c(O)c(C(C)(C)C)c1", "caspase activation": "2.27% [at 42.5 µM]"}
